From paper PMC4552634, “A New Set of Chemical Starting Points with Plasmodium falciparum Transmission-Blocking Potential for Antimalarial Drug Discovery” (PLoS ONE, 2015)
In all, about 13,000 compounds went through this assay and about 3,200 (25%) showed an effect of 50% or more. The list shows a part of the results.

system: P. falciparum stage V gametocytes; design: BacTiter-Glo ATP luminescence viability of purified stage V gametocytes in 384-well plates, per cent inhibition versus DMSO; details: 48 h, 5 µM; inhibitor

SMILES	% Inhibition
O=C(NCCCCN1CCCC2c3cccc(O)c3CCC21)c1ccc(-c2ccccc2)cc1 (stereo not drawn) [TCMDC-139080]	37.51%
CC(C)NCC(=O)Nc1cccc(C(=O)Nc2cccc(C(F)(F)F)c2)c1 [TCMDC-124878]	70.58%
Cc1cc(=O)c(-c2ccc(OCc3ccc(Cl)cc3)cc2)c(C)[nH]1 [TCMDC-137399]	24.98%
CC(C)(C)OC(=O)[C@H](CC(N)=O)NC(=O)c1ccc(-c2ccc(-c3nc4cc(C(F)(F)F)ccc4[nH]3)s2)cc1 [TCMDC-132340]	-23.75%
Cc1cc2[nH]c(-c3ccc(C(=O)NCCCN4CCN(c5cccc(Cl)c5)CC4)cc3)nc2cc1Cl [TCMDC-140027]	-17.26%
O=C(c1ccc(-c2cccc(-c3nc4cc(F)ccc4[nH]3)c2)cc1)N1CCCCC1CN1CCC(O)C1 (stereo not drawn) [TCMDC-132344]	80.27%
N#CN1CC[C@H](CS(=O)(=O)c2cccc(Br)c2)C1 [TCMDC-133806]	9.818%
CCN(CC)CCN(Cc1ccc(-c2ccc(C(F)(F)F)cc2)cc1)C(=O)Cn1cc(CCCCc2cccc(F)c2F)c(=O)c2ccccc21 [TCMDC-141340]	60.46%
CCCCCCCCc1c(C)[nH]c(C)c(Br)c1=O [TCMDC-137437]	29.73%
O=c1c2ccccc2[nH]c2cc(Cl)ccc12 [TCMDC-123989]	-7.86%
COc1ccc(NC(C)C(=O)Nc2ccc(Br)cc2)cc1S(=O)(=O)N1CCCCC1 (stereo not drawn) [TCMDC-125032]	-25.53%
CN1CCN(c2ccc(Nc3c(C(N)=O)cnc4cc(-c5ccoc5)ccc34)cc2)CC1.Cl [TCMDC-135440]	-93.68%
CCCCCc1cc(O)c2c(c1)OC(C)(C)C=C2C1=CCN(Cc2ccsc2)CC1 [TCMDC-131400]	-46.98%
Cc1cc(SC(C)(C)C)cc2c(Cl)c(C(N)=O)cnc12 [TCMDC-135415]	114.9%
CC(C)N(CCOc1ccc2c(c1)N(C(=O)Nc1ccc(Cl)c(Cl)c1)CC2)C(C)C [TCMDC-140254]	8.096%
COC(=O)c1ccc(-c2ccc(C(=O)NCC3CCN(c4nc(N)c5cc(OC)c(OC)cc5n4)CC3)cc2)cc1 [TCMDC-138721]	127%
O=C(Nc1cccc(-c2nn3ccccc3c2-c2ccnc(Nc3cccc(F)c3)n2)c1)c1c(F)ccc(F)c1Cl [TCMDC-135830]	19.22%
COc1ccc(C2C(C(=O)Nc3ccc(C)cc3Br)c3ccccc3C(=O)N2C)cc1 (stereo not drawn) [TCMDC-123597]	-11.57%
O=C(NC1CC1)C1CCN(Cc2cc3ccccc3n2Cc2ccc(Cl)cc2)CC1 [TCMDC-125065]	41.24%
O=C(N[C@@H](CC1CCCCC1)C(=O)NC1CCCc2ccccc21)c1ccc(O)c(-c2cccc(C(F)(F)F)c2)c1 (stereo partly drawn) [TCMDC-140821]	14.55%
Cc1ccc(S(C)(=O)=O)cc1/C=C/C(=O)O [TCMDC-139220]	3.947%
N#Cc1cncc(-c2nc3c(N4CCC(Cc5ccccc5)CC4)cccc3n2C2CCNC2)c1 (stereo not drawn) [TCMDC-133545]	7.232%
N=C1NC(=N)N(OCCCCCCON2C(=N)NC(=N)NC2C=Cc2ccccc2)C(C=Cc2ccccc2)N1 (stereo not drawn) [TCMDC-131602]	-13.97%

SMILES	% Inhibition
Cc1ccccc1C1CCN(c2ccc(NC(=O)c3ccc(Cl)nc3)cc2)CC1 [TCMDC-134586]	25.08%
O=C1c2ccccc2CCC1CCN1CC=C(c2c[nH]c3ccccc23)CC1 (stereo not drawn) [TCMDC-140685]	-66.61%
O=C(NCCN1CCCC1)N1CCCN(c2ncnc3cc(-c4ccc(Cl)cc4)sc23)CC1 [TCMDC-134394]	-0.6581%
CCOc1ccc(-c2nonc2NC(=O)c2cccs2)cc1OCC [TCMDC-125207]	83.06%
CCCC(=O)Nc1ccc(OCCCN(Cc2cccc(C(F)(F)F)c2)c2ccc(C#N)c(C(F)(F)F)c2)cc1 [TCMDC-135666]	6.029%
Cc1cccc2nc(-c3cccc(-c4cccc(CNCCNC(=O)c5ccnn5C)c4)c3)[nH]c12.O=C(O)C(F)(F)F [TCMDC-133005]	-4.375%
COc1ccc2nccc([C@@H](O)CN3CCC(NCc4ccc5c(c4)NC(=O)C(C)S5)CC3)c2c1 (stereo partly drawn) [TCMDC-141222]	79.58%
COc1ccc(Nc2nc(NC3CCCC3)cc(-c3ccc(OC)cc3)n2)cc1 [TCMDC-133468]	-75.14%
NC(N)=NCC=C(c1ccccc1)c1ccccc1 [TCMDC-137566]	51.32%
COC(=O)c1ccc(C2OC3(C(=O)c4ccccc4C3=O)C(OC)=C2Cl)cc1C(C)=O (stereo not drawn) [TCMDC-125782]	-9.104%
CC(C)c1ccc(Nc2nc(NCCc3cnc[nH]3)nc(NCc3ccccc3)n2)cc1 [TCMDC-139741]	-6.505%
O=C(/C=C/c1ccc(Cl)c(Cl)c1)NCCCCCN1CCCN(C(=O)Nc2ccc(Cl)cc2)CC1 [TCMDC-135748]	-7.449%
CCc1cn(CCS(C)(=O)=O)c2ccc(C(=O)N[C@@H](Cc3ccccc3)[C@H](O)CNC(C)(C)CCCC(C)C)cc12 [TCMDC-135268]	68.72%
C=CCOc1ccc(-c2c(C)[nH]c(C)c(Br)c2=O)cc1 [TCMDC-135042]	74.1%
Cc1cccc2nc(-c3cccc(-c4ccc(NC(=O)Cc5ccc[n+]([O-])c5)cc4)c3)[nH]c12 [TCMDC-136993]	-15.96%
O=C(Cc1cnc[nH]1)Nc1ccc(-c2cccc(-c3nc4ccc(C(F)(F)F)cc4[nH]3)c2)cc1 [TCMDC-136949]	9.618%
CCN(CC)CCCN(CCCN(CC)CC)c1cc(C)nc(Nc2ccc3cc(Br)ccc3c2)n1 [TCMDC-137611]	92.7%
O=C(NC1CCCCC1)N(Cc1cccc(-c2ccc(CNCCc3ccccc3)cc2)c1)C1CCN(Cc2ccccc2)CC1 [TCMDC-140629]	110.5%
CC(C)Sc1nc(-c2ccccc2)nc2c1COC(C)(C)C2 [TCMDC-125132]	-39.31%
CC(C)(C)c1ccc(CN2CCC(NC(=O)c3cc(-c4cccc(C(F)(F)F)c4)cs3)C2)cc1 (stereo not drawn) [TCMDC-134475]	53.3%
Cc1ccccc1CNc1noc(-c2sccc2Br)n1 [TCMDC-134183]	-16.29%
Cc1cccc2[nH]c(-c3cccc(-c4cccc(NC(=O)Nc5ccc(Cl)cc5)c4)c3)nc12 [TCMDC-133179]	-25.81%
O=C(NCC1CC1)C1CCN(C(c2ccccc2)c2cc(F)cc(F)c2)CC1 (stereo not drawn) [TCMDC-135513]	62.39%

SMILES	% Inhibition
O=S(=O)(NCCCN1CCOCC1)c1ccc2nccc(Nc3ccc(Oc4ccccc4)cc3)c2c1 [TCMDC-138692]	-57.28%
C#CCN(Cc1cc2c(=O)[nH]c(N)nc2cc1C)c1ccc(C(=O)N[C@@H](CCC(=O)O)C(=O)O)cc1 [TCMDC-132041]	1.845%
CC(C)COc1ccc(Cl)cc1Cc1nc(-c2nc3nc(N4CCN(C)CC4)ccc3[nH]2)cs1 [TCMDC-136876]	6.698%
Cc1ccc(-c2cc(C(=O)Nc3ccc(S(=O)(=O)N4CCCC(C)C4)cc3)[nH]n2)c(O)c1 (stereo not drawn) [TCMDC-125183]	-50.15%
CN(CCNCc1ccc(-c2cccc(-c3nc4ccccc4[nH]3)c2)cc1)S(C)(=O)=O.O=C(O)C(F)(F)F [TCMDC-132561]	23.76%
CN(C)CCc1c[nH]c2ccc(C(=O)Nc3ccc(-c4ccncc4)cc3)cc12 [TCMDC-132057]	19.3%
Oc1ccc(-c2cc(COc3ccccc3C(F)(F)F)c(C3=CCNCC3)cc2COc2ccccc2C(F)(F)F)cc1 [TCMDC-134520]	89.52%
CC[C@H]1CN2CC[C@@H]1C[C@H]2[C@H](O)c1cc[n+]([O-])c2ccc(OC)cc12 [TCMDC-142004]	8.307%
OCC1CCN(Cc2cccc(-c3ccc(-c4nc5ccc(F)cc5[nH]4)cc3)c2)CC1 [TCMDC-133934]	-11.78%
O=C(NC1CCCC1)c1ccc(N2CCC(NCc3cccc(C(F)(F)F)c3)CC2)cc1 [TCMDC-124644]	-9.577%
Cc1ccc(/C=C/C(=O)NCCCCCN2CCCN(C(=O)Nc3ccc(Cl)c(Cl)c3)CC2)cc1 [TCMDC-136111]	-64.67%
Cc1ccc(NC(=O)c2ccc3ncccc3c2)cc1OC1CCN(Cc2ccco2)C1 (stereo not drawn) [TCMDC-133985]	61.5%
O=C(Nc1cccc(CN2CCCN(Cc3ccccc3)CC2)c1)c1cc2ccccc2s1 [TCMDC-141864]	-29.46%
CC(=O)Oc1c(Cl)c(C)nc(C)c1-c1ccc(Oc2ccc(Cl)cc2)cc1 [TCMDC-137381]	75.31%
COc1cccc(CNC(=O)c2ccnc(-c3cccc(CN(C)C4CCN(C)CC4)c3)c2)c1 [TCMDC-134500]	23.23%
Cc1cc(C(=O)Nc2ccc3c(c2)CCN3C2CCN(Cc3ccc4nsnc4c3)C2)no1 (stereo not drawn) [TCMDC-135076]	-30.56%
OC1CCC(Nc2ccc3ncc(-c4ccc(Cl)cc4)n3n2)CC1 (stereo not drawn) [TCMDC-136693]	13.04%
O=S(=O)(Nc1cccc(CCN2CCC(N3CCCCC3)CC2)c1)c1cccc(C(F)(F)F)c1 [TCMDC-134086]	60.6%
CCOc1ccc2nc(C)cc(NN=Cc3ccc(Cl)cc3)c2c1 [TCMDC-142091]	100.1%
COc1ccc(N(C)Cc2cnc3nc(N)nc(N)c3n2)cc1 [TCMDC-137682]	5.189%
Cn1cncc1-c1cc2c(Nc3ccc(OCc4ccccc4)cc3)ncnc2cn1 [TCMDC-137188]	-27.44%
O=C(Nc1ccc(N2CCCCC2)c(Cl)c1)c1ncn[nH]1 [TCMDC-123528]	3.564%
CC(=O)Nc1cccc(C(=O)Nc2cccc(-c3cccc(-c4nc5ccccc5[nH]4)c3)c2)c1 [TCMDC-132134]	-16.76%
